# According to the supplement of paper PMC9262897, “Low-cost anti-mycobacterial drug discovery using engineered E. coli” (Nature Communications, 2022):
# Structures can show the parent of a compound that is named as a salt. ± gives the standard deviation of the averaged measurements.
# Columns and labels:
# Test in all cases: growth (OD600 after 10 h); higher = more growth (less inhibition)
# [1] = test system: E. coli TESEC Alr+ wild-type control; conditions: compound 0.1 mM; raw OD600 reference: median of DMSO wells 0.241, cell-free background 0.041
# Procedure: (§1)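 TESEC Mtb Alr E. coli, or the Alr+ wild-type control, in 384-well plates with Prestwick library compounds at 0.1 mM and 1% DMSO, across arabinose induction levels of 1E3 to 1E7 nM. Growth is read as OD600 after 10 h at 37 °C in triplicate biological replicates.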
# E. coli TESEC Mtb Alr [2] = conditions: compound 0.1 mM
# Procedure: as §1
# E. coli TESEC Mtb Asd = conditions: compound 0.1 mM
# Procedure: (§2)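 TESEC E. coli strains in which the native enzyme is deleted and replaced by arabinose-inducible Mtb Asd, DapB, CysH or TrpD, each grown in its selective medium. Strains were screened against the Prestwick library at 0.1 mM and 1% DMSO in 384-well format at low and high arabinose induction. Growth is read as OD600 after 10 h in triplicate.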
# E. coli TESEC Mtb DapB = conditions: compound 0.1 mM
# Procedure: as §2
# E. coli TESEC Mtb Alr [3] = conditions: compound 0.1 mM; remark: listed apart in the source
# Procedure: (§3)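 TESEC Mtb Alr E. coli (ΔaraC ΔtolC ΔentC Δalr ΔdadX, arabinose-inducible Mtb Alr) or the Alr+ wild-type control strain, grown in defined M9-fructose medium without D-alanine in 96-well plates with Prestwick library compounds at 0.1 mM and 1% DMSO. Low Alr induction is 0.1 µM arabinose and high induction is 10 mM arabinose.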
# [4] = test system: E. coli TESEC Alr+ wild-type control; conditions: compound 0.1 mM; raw OD600 reference: median of DMSO wells 0.49, cell-free background 0.052
# Procedure: as §3
# [5] = arabinose 1000 nM, raw OD600 reference: median of DMSO wells 0.294, cell-free background 0.041
# [6] = arabinose 10000 nM, raw OD600 reference: median of DMSO wells 0.264, cell-free background 0.041
# [7] = arabinose 100000 nM, raw OD600 reference: median of DMSO wells 0.201, cell-free background 0.041
# [8] = arabinose 1000000 nM, raw OD600 reference: median of DMSO wells 0.193, cell-free background 0.041
# [9] = arabinose 10000000 nM, raw OD600 reference: median of DMSO wells 0.146, cell-free background 0.041
# [10] = arabinose induction (level): High, raw OD600 reference: median of DMSO wells 0.331, cell-free background 0.041
# [11] = arabinose induction (level): Low, raw OD600 reference: median of DMSO wells 0.417, cell-free background 0.041
# [12] = arabinose induction (level): High, raw OD600 reference: median of DMSO wells […], cell-free background 0.041
# [13] = arabinose induction (level): Low, raw OD600 reference: median of DMSO wells 0.227, cell-free background 0.041
# [14] = arabinose 100 nM, raw OD600 reference: median of DMSO wells 0.413, cell-free background 0.052
# [15] = arabinose 10000000 nM, raw OD600 reference: median of DMSO wells […], cell-free background 0.052
SMILES,growth [1],growth (E. coli TESEC Mtb Alr [2]; [5]),growth (E. coli TESEC Mtb Alr [2]; [6]),growth (E. coli TESEC Mtb Alr [2]; [7]),growth (E. coli TESEC Mtb Alr [2]; [8]),growth (E. coli TESEC Mtb Alr [2]; [9]),growth (E. coli TESEC Mtb Asd; [10]),growth (E. coli TESEC Mtb Asd; [11]),growth (E. coli TESEC Mtb DapB; [12]),growth (E. coli TESEC Mtb DapB; [13]),growth (E. coli TESEC Mtb Alr [3]; [14]),growth (E. coli TESEC Mtb Alr [3]; [15]),growth [4]
CC(C)C[C@H](CN)CC(=O)O [Pregabalin],0.239 ± 0.015,0.291 ± 0.0063,0.273 ± 0.013,0.178 ± 0.022,0.223 ± 0.015,0.134 ± 0.0081,0.28 ± 0.062,0.406 ± 0.038,0.201 ± 0.0072,0.231 ± 0.07,0.41 ± 0.01,0.306 ± 0.013,–
CC(=O)OCC(=O)[C@H]1CC[C@H]2[C@@H]3CC[C@H]4C[C@H](O)CC[C@]4(C)[C@H]3C(=O)C[C@]12C [Alfadolone acetate],0.15 ± 0.0034,0.196 ± 0.003,0.222 ± 0.0029,0.194 ± 0.0054,0.153 ± 0.0021,0.109 ± 0.0024,0.289 ± 0.075,0.19 ± 0.0093,0.137 ± 0.0076,0.157 ± 0.03,0.395 ± 0.007,0.257 ± 0.0074,–
C[C@]12CCC(=O)C(O)=C1CC[C@@H]1[C@@H]2CC[C@]2(C)C(=O)CC[C@@H]12 [Formestane],0.115 ± 0.0066,0.182 ± 0.011,0.228 ± 0.014,0.1 ± 0.0018,0.0848 ± 0.0012,0.1103 ± 0.00057,0.13 ± 0.017,0.25 ± 0.052,0.156 ± 0.01,0.159 ± 0.0083,0.373 ± 0.025,0.133 ± 0.017,0.392 ± 0.026
CC[C@@]1([C@@H]2O[C@@H]([C@H]3O[C@@](O)(CO)[C@H](C)C[C@@H]3C)C[C@@H]2C)CC[C@H]([C@]2(C)CC[C@]3(C[C@H](O)[C@@H](C)[C@@H]([C@@H](C)[C@@H](OC)[C@H](C)C(=O)O)O3)O2)O1 [Monensin sodium salt],0.218 ± 0.0078,0.279 ± 0.017,0.264 ± 0.0038,0.207 ± 0.028,0.159 ± 0.0076,0.138 ± 0.0041,0.295 ± 0.028,0.408 ± 0.016,0.162 ± 0.01,0.167 ± 0.0025,0.384 ± 0.007,0.149 ± 0.013,0.408 ± 0.05
CN1[C@@H]2CC[C@H]1C[C@@H](OC(=O)[C@H](CO)c1ccccc1)C2 [Hyoscyamine (L)],0.243 ± 0.0078,0.293 ± 0.024,0.272 ± 0.0055,0.23 ± 0.011,0.176 ± 0.005,0.158 ± 0.011,0.317 ± 0.073,0.377 ± 0.074,0.191 ± 0.014,0.29 ± 0.023,0.415 ± 0.02,0.34 ± 0.02,0.468 ± 0.045
CCNCC(O)c1cccc(O)c1 (centres undefined) [Etilefrine hydrochloride],0.247 ± 0.0026,0.3085 ± 0.0027,0.261 ± 0.012,0.188 ± 0.018,0.193 ± 0.0032,0.134 ± 0.0026,0.211 ± 0.025,0.367 ± 0.035,0.205 ± 0.0026,0.224 ± 0.035,0.409 ± 0.015,0.345 ± 0.023,0.446 ± 0.011
NCCCNCCSP(=O)(O)O [Amifostine],0.25 ± 0.0069,0.297 ± 0.011,0.273 ± 0.0058,0.253 ± 0.011,0.196 ± 0.013,0.145 ± 0.0044,0.372 ± 0.057,0.431 ± 0.061,0.196 ± 0.0064,0.209 ± 0.0086,0.402 ± 0.011,0.352 ± 0.011,0.627 ± 0.013
